# Measurements reported in PubChem BioAssay.
# Calls of active or inactive are those of the source. Unless noted, how the calls were made is not given here.
# Legend:
# [1] = anti-His antibody binders, primary screen, artefact control for SMM control protein annotation, biochemical, small-molecule microarray, 635 nm fluorescence (AID 1128); settings: anti-His Alexa647 antibody binding, higher = more signal;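 further: score merges feature fluorescence with signal-to-noise for each printed compound spot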
# [2] = system: Human papillomavirus type 1a E7 protein (residues 1-88); assay: HPV1a E7 small-molecule binders, primary screen, biochemical, small-molecule microarray, residues 1-88, 635 nm (AID 1129); settings: small-molecule microarray binding, fluorescence 635 nm; higher = more signal
# [3] = target: Focal adhesion kinase 1 (Homo sapiens) (UniProt Q05397); assay: small-molecule microarray binders of FAK, primary screen, biochemical, 635/667 nm fluorescence, BSA, DTT (AID 1130); settings: PTK2 binding, 635 nm fluorescence, higher = more signal;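 further: composite of spot emission at 667 nm and signal to noise over triplicate slides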
# [4] = system: Fibrinogen (Alexa647-labelled); assay: fibrinogen binders on compound microarrays, profiling panel, artefact control for SMM control-protein annotation, biochemical, small-molecule microarray, 635/667 nm fluorescence (AID 1131); settings: fibrinogen-A647 binding fluorescence, higher = more signal;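 further: z-score merges 667 nm fluorescence with per-spot signal-to-noise over triplicate slides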
# [5] = target: Follistatin (Homo sapiens) (UniProt P19883); assay: follistatin binders on small-molecule microarrays, primary screen, biochemical, small-molecule microarray, 635/667 nm fluorescence (AID 1132); settings: FST binding, 635 nm fluorescence, higher = more signal
# [6] = target: Fibroblast growth factor 2 (Homo sapiens) (UniProt P09038); assay: FGF2 binders on small-molecule microarrays, primary screen, biochemical, small-molecule microarray, 635/667 nm fluorescence (AID 1133); settings: small-molecule microarray binding, FGF2, fluorescence 635/667; higher = more signal
# [7] = mitochondrial membrane potential change in A549 cells, profiling panel, cell-based, JC-1 fluorescence, basal, 24 h, 100 nL (AID 1138); settings: higher = more signal;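 further: A549 lung adenocarcinoma cells under basal conditions with no added stimulus; test concentration not given here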
# Lefty1 = Lefty1 binders on small-molecule microarrays, primary screen, biochemical, small-molecule microarray, 635/667 nm fluorescence (AID 1139); settings: small-molecule microarray binding, fluorescence 635/667; higher = more signal
# [8] = system: wheat germ agglutinin (Triticum aestivum), Alexa647-labelled; assay: wheat germ agglutinin binders on compound microarrays, profiling panel, artefact control for SMM control-protein annotation, biochemical, small-molecule microarray, 635/667 nm fluorescence (AID 1140); settings: WGA-A647 binding, 635 nm fluorescence, higher = more signal;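 further: score merges 667 nm feature emission with signal to noise over triplicate slides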
# [9] = target: Luciferin 4-monooxygenase (Photinus pyralis) (UniProt P08659); assay: firefly luciferase enzyme inhibitors, primary screen, biochemical, luminescence, purified enzyme, 2006 set (AID 1141); settings: SteadyGlo luminescence, 30 min, higher = more signal, called active from +8 up or from −8 down;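 further: cell-free assay with purified firefly luciferase at 100 ng per well in PBS; test concentration not given here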
# [10] = system: Wnt5a (protein binding on small-molecule microarray); assay: Wnt5a binders on small-molecule microarray, primary screen, biophysical, 635/667 nm fluorescence (AID 1142); settings: 635 nm fluorescence, higher = more signal;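 further: fluorescence read at 667 nm with signal to noise per printed feature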
# [11] = cell viability in Huh7 cells, primary screen, cytotoxicity control for HCV replication inhibitor project, CellTiter-Glo luminescence, basal, 48 h (AID 1143); settings: Huh7 HCV replicon, higher = more signal, called active from +8 up or from −8 down;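 further: Huh7 hepatoma cells carrying a hepatitis C replication reporter with no stimulus; test concentration not given here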
# [12] = P. aeruginosa biofilm formation inhibitors, primary screen, PAO1 strain, BacTiter-Glo luminescence, LB-PBS (AID 1144); settings: 12 h, higher = more signal
# [13] = CREB reporter modulators without forskolin, primary screen, cell-based, PC12, CRE-LacZ reporter, unstimulated (AID 1145); settings: no forskolin, luminescence, 4.5 h, higher = more signal, called active from +8 up or from −8 down
# [14] = CREB reporter modulators under forskolin, primary screen, cell-based, PC12, CRE-LacZ reporter, forskolin-stimulated (AID 1146); settings: luminescence, 4.5 h, higher = more signal, called active from +8 up or from −8 down;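 further: PC12 cells with 6xCRE LacZ reporter stimulated by forskolin 10 µM; beta-galactosidase reporter signal reflecting CREB driven transcription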
# [15] = target: Streptavidin (Streptomyces avidinii) (UniProt P22629); assay: streptavidin binders on small-molecule microarray, primary screen, artefact control for SMM compound annotation, biophysical, 635/667 nm fluorescence (AID 1147); settings: streptavidin binding, higher = more signal;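 further: signal reflects streptavidin binding to arrayed compounds as a control protein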
# [16] = small-molecule binders of probe aInhba, primary screen, biochemical, small-molecule microarray, 635/667 nm fluorescence (AID 1148); settings: higher = more signal;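 further: score merges 667nm spot fluorescence with signal-to-noise for antibody binding to printed compounds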
# Torsin-1A (Homo sapiens) [17] = target: Torsin-1A (Homo sapiens) (UniProt O14656); assay: torsin A binders from cell lysate, primary screen, small-molecule microarray, wild-type, 635/667 nm (AID 1149); settings: COS7 hTOR1A-WT lysate, 635 nm fluorescence, higher = more signal
# Torsin-1A (Homo sapiens) [18] = target: Torsin-1A (Homo sapiens) (UniProt O14656); assay: small-molecule binders of mutant TOR1A in lysate, primary screen, cell lysate, small-molecule microarray, COS7 lysate, 635/667 nm fluorescence (AID 1150); settings: COS7 hTOR1A mutant lysate, 635 nm fluorescence, higher = more signal;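 further: score pools 667 nm emission and signal to noise measuring lysate protein binding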
# [19] = system: Sonic hedgehog protein (Shh); assay: small-molecule binders of Shh protein, primary screen, biochemical, small-molecule microarray, 635/667 nm fluorescence (AID 1151); settings: small-molecule microarray binding, 635 nm fluorescence; higher = more signal;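 further: Shh protein binding to compounds spotted on small-molecule microarray slides; score combines spot fluorescence intensity with signal-to-noise across triplicate slides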
# Sequence of Fibroblast growth factor 2 (Homo sapiens) (P09038 whole entry, looked up): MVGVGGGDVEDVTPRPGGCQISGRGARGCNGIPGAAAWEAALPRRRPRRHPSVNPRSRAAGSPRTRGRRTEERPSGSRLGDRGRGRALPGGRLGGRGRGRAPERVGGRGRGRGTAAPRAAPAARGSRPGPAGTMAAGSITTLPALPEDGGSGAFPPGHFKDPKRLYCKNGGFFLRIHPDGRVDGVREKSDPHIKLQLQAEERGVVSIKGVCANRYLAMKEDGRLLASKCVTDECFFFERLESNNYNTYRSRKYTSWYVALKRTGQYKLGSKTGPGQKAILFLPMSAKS
# Sequence of Luciferin 4-monooxygenase (Photinus pyralis) (P08659 whole entry, looked up): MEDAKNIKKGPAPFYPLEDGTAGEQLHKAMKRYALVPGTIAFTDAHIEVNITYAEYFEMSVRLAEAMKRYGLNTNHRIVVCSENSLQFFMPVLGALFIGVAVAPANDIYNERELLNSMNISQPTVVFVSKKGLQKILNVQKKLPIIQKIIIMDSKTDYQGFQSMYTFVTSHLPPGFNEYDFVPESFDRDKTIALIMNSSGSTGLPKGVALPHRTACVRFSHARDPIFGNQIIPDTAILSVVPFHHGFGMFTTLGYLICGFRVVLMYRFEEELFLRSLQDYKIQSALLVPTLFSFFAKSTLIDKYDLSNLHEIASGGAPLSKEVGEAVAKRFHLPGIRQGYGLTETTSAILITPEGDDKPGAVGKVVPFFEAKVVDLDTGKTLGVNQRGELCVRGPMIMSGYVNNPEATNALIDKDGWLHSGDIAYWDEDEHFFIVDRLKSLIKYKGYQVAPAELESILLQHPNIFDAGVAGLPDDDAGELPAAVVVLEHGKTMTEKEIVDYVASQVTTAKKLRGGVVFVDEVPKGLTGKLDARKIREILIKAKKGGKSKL
# Sequence of Torsin-1A (Homo sapiens) (O14656 whole entry, looked up): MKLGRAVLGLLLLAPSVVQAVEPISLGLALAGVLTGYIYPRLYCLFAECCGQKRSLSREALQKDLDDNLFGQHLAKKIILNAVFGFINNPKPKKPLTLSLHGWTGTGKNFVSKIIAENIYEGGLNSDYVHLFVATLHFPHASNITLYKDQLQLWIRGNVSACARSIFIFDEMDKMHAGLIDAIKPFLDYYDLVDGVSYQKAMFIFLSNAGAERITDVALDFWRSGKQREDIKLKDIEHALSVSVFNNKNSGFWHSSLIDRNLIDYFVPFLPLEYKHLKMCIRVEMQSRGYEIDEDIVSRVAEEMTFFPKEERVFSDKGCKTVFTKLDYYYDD
# Sequence of Follistatin (Homo sapiens) (P19883 whole entry, looked up): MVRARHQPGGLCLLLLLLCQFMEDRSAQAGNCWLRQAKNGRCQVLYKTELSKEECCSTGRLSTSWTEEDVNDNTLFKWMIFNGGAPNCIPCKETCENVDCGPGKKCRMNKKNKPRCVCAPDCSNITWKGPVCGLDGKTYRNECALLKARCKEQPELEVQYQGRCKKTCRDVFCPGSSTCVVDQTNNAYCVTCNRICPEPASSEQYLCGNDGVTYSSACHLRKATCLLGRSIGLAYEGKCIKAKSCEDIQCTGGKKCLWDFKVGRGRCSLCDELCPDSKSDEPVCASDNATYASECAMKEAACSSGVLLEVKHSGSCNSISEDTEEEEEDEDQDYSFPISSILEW
# Sequence of Streptavidin (Streptomyces avidinii) (P22629 whole entry, looked up): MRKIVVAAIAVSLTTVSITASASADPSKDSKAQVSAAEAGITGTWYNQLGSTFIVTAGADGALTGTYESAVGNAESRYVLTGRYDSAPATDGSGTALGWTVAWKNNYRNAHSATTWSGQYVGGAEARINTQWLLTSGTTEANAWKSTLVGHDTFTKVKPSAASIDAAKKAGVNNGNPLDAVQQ
# Sequence of Focal adhesion kinase 1 (Homo sapiens) (Q05397 whole entry, looked up): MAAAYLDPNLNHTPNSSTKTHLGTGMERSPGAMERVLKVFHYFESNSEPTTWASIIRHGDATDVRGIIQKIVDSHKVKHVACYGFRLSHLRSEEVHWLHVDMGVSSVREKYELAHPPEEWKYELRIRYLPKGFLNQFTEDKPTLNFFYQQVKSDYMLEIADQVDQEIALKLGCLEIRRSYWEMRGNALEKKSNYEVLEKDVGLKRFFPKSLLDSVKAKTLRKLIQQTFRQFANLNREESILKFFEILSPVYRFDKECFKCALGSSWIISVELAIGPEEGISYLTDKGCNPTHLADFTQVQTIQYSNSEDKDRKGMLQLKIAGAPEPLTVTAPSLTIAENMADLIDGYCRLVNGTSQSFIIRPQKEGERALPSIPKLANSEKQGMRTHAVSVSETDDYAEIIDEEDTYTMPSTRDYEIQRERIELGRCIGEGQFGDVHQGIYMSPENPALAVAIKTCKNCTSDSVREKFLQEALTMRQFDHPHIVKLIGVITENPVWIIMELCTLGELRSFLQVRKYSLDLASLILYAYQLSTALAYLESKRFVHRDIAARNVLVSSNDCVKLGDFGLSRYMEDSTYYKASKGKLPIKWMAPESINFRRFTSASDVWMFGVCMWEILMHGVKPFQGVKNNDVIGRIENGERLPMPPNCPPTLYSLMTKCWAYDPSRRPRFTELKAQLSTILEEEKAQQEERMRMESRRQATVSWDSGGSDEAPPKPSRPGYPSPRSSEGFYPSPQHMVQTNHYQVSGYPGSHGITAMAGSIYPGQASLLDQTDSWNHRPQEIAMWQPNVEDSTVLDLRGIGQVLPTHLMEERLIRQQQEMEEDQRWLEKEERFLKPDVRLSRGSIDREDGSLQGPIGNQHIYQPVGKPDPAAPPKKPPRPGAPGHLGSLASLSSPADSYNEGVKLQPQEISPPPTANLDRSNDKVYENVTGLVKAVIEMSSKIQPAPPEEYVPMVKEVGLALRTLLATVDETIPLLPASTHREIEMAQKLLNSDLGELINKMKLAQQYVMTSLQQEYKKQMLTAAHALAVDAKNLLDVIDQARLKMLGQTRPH
SMILES,composite z-score [1],composite z-score [2],composite z-score [3],composite z-score [4],composite z-score [5],composite z-score [6],z-score [7],composite z-score (Lefty1),composite z-score [8],z-score [9],composite z-score [10],z-score [11],z-score [12],z-score [13],z-score [14],composite z-score [15],composite z-score [16],composite z-score (Torsin-1A (Homo sapiens) [17]),composite z-score (Torsin-1A (Homo sapiens) [18]),composite z-score [19]
O=C1O[C@H](c2ccccc2)[C@H](c2ccccc2)N2[C@H]1[C@@H](C(=O)N1CCN(c3ncccn3)CC1)[C@]1(C(=O)Nc3ccc(C#CCCO)cc31)[C@H]2c1ccc(O)cc1,0.144,0.762,1.38,0.888,0.809,0.115,-0.683,0.186,0.766,-0.538 (inactive),0.313,-0.522 (inactive),-0.218 (inactive),0.0653 (inactive),0.253 (inactive),1.05,0.0111,0.161,0.0065,0.429
COC(=O)[C@]1(Cc2ccccc2)N=C(c2ccc(OCCCO)cc2)O[C@@H]1c1ccccc1CN=[N+]=[N-],1.12,1.16,0.687,0.415,1.44,0.702,-1.74,0.0393,0.418,-1.44 (inactive),0.239,-5.39 (inactive),-1.19 (inactive),2.31 (inactive),-1.5 (inactive),-0.304,0.233,-0.133,0.104,0.895
O=C1C2C=CC(C(O)c3c(F)cccc3Cl)N(Nc3ccc([N+](=O)[O-])cc3)C2C(=O)N1c1ccccc1 (stereo not given),1.62,1.22,0.682,0.931,1.36,0.589,-0.514,0.948,0.844,1.67 (inactive),0.469,-1.39 (inactive),-1.44 (inactive),-0.0787 (inactive),0.329 (inactive),1.26,0.142,0.414,1.03,1.01
COc1ccc([Si](C)(C)[C@H]2[C@H](CCO)O[C@@]3(C(=O)N(Cc4cccc(N5C(=O)c6ccccc6Oc6ccccc65)c4)c4ccccc43)[C@@H]2C)cc1,0.551,0.838,-0.065,0.327,-0.424,0.649,0.302,-0.351,0.805,0.0939 (inactive),0.0511,-6.96 (inactive),-0.365 (inactive),0.716 (inactive),-1.1 (inactive),0.4,-0.05,-0.412,-0.54,0.734
CC(C)(C)N1CC=CC23O[C@@H]4C=CCCOC(=O)C4[C@H]2C(=O)N(CCCCCCO)[C@@H]3C1=O (stereo not given in full),0.129,0.11,-0.385,-0.959,-0.327,-1.16,0.223,-0.0747,-1.2,-0.876 (inactive),-0.515,0.451 (inactive),0.595 (inactive),-0.0899 (inactive),-0.254 (inactive),-0.703,-0.0933,-1.15,-1.29,0.833
